Reference: PubChem BioAssay AID1347077 (National Center for Advancing Translational Sciences (NCATS), 2019)
Fewer than 10 of roughly 44,000 compounds were called active. Calls come from the whole dose curve; as a rule, active = well fitted activation curve with a large enough effect; inconclusive = small, poorly fitted or top-dose-only effect, or another doubt; inactive = no such curve, though single readings can be large or run the other way. A selection follows.

Biological target: Beta-2 adrenergic receptor (Homo sapiens) (UniProt P07550)
Test: qHTS assay of beta-arrestin-biased ligands of beta2-adrenergic receptor: NCGC Sytravon Library Screen
Details: HTLA Tango cells, beta-arrestin recruitment, luciferase luminescence, 18 h; series mostly up to 46.1 µM
Text: The concept of biased agonism is an emerging concept of molecular pharmacology which proposes that seven transmembrane receptors (7TMRs) or G protein-coupled receptors (GPCRs), exist in multiple signaling conformations and complexes and that ligands (either agonists or antagonists) can induce signaling biased responses for distinct signal transduction cascades. […] Furthermore, accumulating evidence over the last decade has drawn attention to a novel function of beta-arrestins as signal transducers that scaffold various signaling molecules upon activation of 7TMRs. […] This beta-arrestin-biased signaling presumably leads to distinct physiological outcomes from those by G protein activation. Additionally, the active receptor conformations which prefer on this beta-arrestin signaling are likely different from those activating G protein signaling. […] The goal of this screening project will be to discover and optimize novel beta-arrestin-biased ligands for beta2-AR signaling. A luminescent cell-based assay for beta2-AR-mediated agonism, known as the Tango assay, has been validated in which ligand binding of a recombinant beta2-AR and subsequent recruitment of a recombinant beta-arrestin lead to the release of the transcriptional activator tTA, which upregulates transcription of a tTA-responsive luciferase gene. […] Compounds from the NCGC Sytravon Library collection were screened as a concentration-titration series that ranged from 46 microM to 0.6 nM. NIH Molecular Libraries Probe Production Network [MLPCN] NIH Chemical Genomics Center [NCGC] MLPCN Grant: Fast-track/HHSN271700800025C PI: Bryan Roth and Bob Lefkowitz
Tango cells were dispensed into white, solid, tissue-culture-treated 1536-well plates at 1500 cells/well in DMEM, containing 1% fetal bovine serum (FBS). Then, 23 nL of compounds or DMSO were delivered to each well using a pin tool. Plates were incubated at 37 degrees C, 5% CO2 for 18 hr. Then 2.5 uL luminescent substrate mix (in-house prepared: 150 mM Tris-Cl, pH 7.6, 3 mM MgCl2, 1% Triton X-100, 5 mM DTT, 0.5 mM CoA, 0.15 mM ATP, 0.44 mM D-luciferin, final concentrations) was added to each well. Plates were then incubated for 15 minutes at room temperature, and subsequently measured on a ViewLux plate reader for luminescent signal using a clear filter with a 10 second exposure and 2x binning. The %Activity was determined from the corrected luminescence values. […] Concentration-response curves were fitted to the signals arising from the resulting luminescence. The concentration-effect curves were then classified based on curve quality (r2), response magnitude and degree of measured activity, and compounds were subsequently categorized based on their curve class.

Sequence of Beta-2 adrenergic receptor (Homo sapiens) (P07550 whole entry, looked up): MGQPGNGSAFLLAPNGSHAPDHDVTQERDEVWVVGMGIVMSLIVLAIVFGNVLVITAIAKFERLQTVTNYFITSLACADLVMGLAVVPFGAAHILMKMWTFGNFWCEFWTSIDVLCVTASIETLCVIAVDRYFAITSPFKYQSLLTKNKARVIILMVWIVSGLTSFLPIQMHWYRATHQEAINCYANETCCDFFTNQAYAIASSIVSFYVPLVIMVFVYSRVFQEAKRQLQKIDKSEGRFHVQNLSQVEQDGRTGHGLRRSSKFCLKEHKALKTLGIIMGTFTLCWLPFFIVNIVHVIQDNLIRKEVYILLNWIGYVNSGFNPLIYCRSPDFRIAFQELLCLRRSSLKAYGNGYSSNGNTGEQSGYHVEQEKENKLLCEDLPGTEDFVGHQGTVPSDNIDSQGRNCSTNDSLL

outcome, inactive:
Cc1cc(C)cc(NS(=O)(=O)c2cc3c(cc2C)NC(=O)CO3)c1, Cc1[nH]c2ccccc2c1C(c1ccccc1)c1cccs1 (stereo not given), CCOC(=O)c1c(C)[nH]c(C)c1S(=O)(=O)N1CCC(C(=O)Nc2ccc(C)c(Cl)c2)CC1, Cc1csc2nc(COc3ccc(NC(=O)COc4ccccc4)cc3)cc(=O)n12, COc1ccc(OC)c(CNC(=O)c2c3c(nc4ccccc24)C(=O)N(C2CCCCC2)C3)c1, Cc1ccc(NC(=O)CN2C(=O)C(c3ccc(F)cc3)=NC23CCCCCC3)c(C)c1, CCOc1ccc(C(=O)Nc2ccc3nc4c(c(Nc5ccccc5OC)c3c2)CCCC4)cc1, CCc1ccc(S(=O)(=O)c2nnn3c2nc(N2CCN(CC)CC2)c2sccc23)cc1, O=C(c1ccccc1F)N1CCC(c2nc3c(nnn3Cc3cccc(F)c3)c(=O)[nH]2)CC1, Cc1cc(=O)c2cc(C(=O)Nc3cccc(C)c3C)ccc2[nH]1, O=C(Nc1nnc(S(=O)(=O)N2CCOCC2)s1)c1cccc(Br)c1, COc1cccc(-c2nnc(SCC(=O)N3CCC(C)CC3)o2)c1, COc1ccc2c(C)c(CCC(=O)NCc3ccc(OC)c(OC)c3)c(=O)oc2c1, O=C(Cn1cc(SCc2cccc(Cl)c2)c2ccccc21)N1CCCCC1, COc1ccc(-c2cn3c(n2)sc2cc(C(=O)Nc4ccccc4F)ccc23)cc1, COc1cc(OC)c(OC)cc1/C=C/c1nc2ccccc2c(=O)n1-c1ccc(Br)c(C)c1, CCOC(=O)c1c(S(=O)(=O)N2CCCC(C(=O)NCc3ccc(F)cc3)C2)c(C)n(CC)c1C (stereo not given), COc1ccc(CCNC(=O)CCCCn2c(=O)c3ccccc3n(Cc3ccccc3C)c2=O)cc1OC, CCOc1ccc(S(=O)(=O)c2cn(Cc3ccccc3)c3ccc(OCC)cc3c2=O)cc1, COc1ccc(NC(=O)CSc2nccn2C2CCCC2)cc1OC, Cc1ccc(-c2cnc(C3CC3)o2)cc1S(=O)(=O)Nc1cccc(C)c1C, COc1ccc(S(=O)(=O)NCC(c2ccco2)N2CCOCC2)cc1 (stereo not given), CCOC(=O)c1c(NC(C)=O)c2c3c(sc2n1Cc1c(C)cc(C)cc1C)CCCC3, COc1ccc(-c2[nH]c3c(c2-c2c(-n4cccc4)n(C)c(=O)n(C)c2=O)c(=O)n(C)c(=O)n3C)cc1, CC(C)c1ccc(NC(=O)Cn2nnc(C(=O)NCCc3ccccc3)c2N)cc1, CCn1c(=O)cc(OCC(=O)Nc2cc(Cl)c(OC)cc2OC)c2ccccc21, CCc1ccc(NC(=O)Cn2c(=O)n(CCC(=O)NCc3ccc4c(c3)OCO4)c(=O)c3ccccc32)cc1, Cc1cc(C)cc(NC(=O)CSc2nc3nccnc3c(=O)n2CCc2c[nH]c3ccccc23)c1, Cc1c(NC(=O)Cc2ccccc2)cccc1-c1nc2cccnc2s1, COc1ccc(S(=O)(=O)NCC(c2ccc(N(C)C)cc2)N2CCCC2)cc1 (stereo not given), COc1ccc(N2CCN(S(=O)(=O)CCNC(=O)C(c3ccccc3)c3ccccc3)CC2)cc1, N#C/C(=C\c1cccc(F)c1)c1nc(-c2cc3c(ccc4ccccc43)oc2=O)cs1, CCn1c2ccccc2c2nnc(N3CCN(c4cc(C)ccc4C)CC3)nc21, CCOc1ccc(OCC)c(NC(=O)c2c(C)nn(-c3ccccc3)c2-n2cccc2)c1, CCOc1ccc(CNC(=O)c2cc(=O)[nH]c3ccc(S(=O)(=O)N4CCCCC4)cc23)cc1, O=C(CC(NCc1cccnc1)C(=O)O)Nc1ccc(O)cc1 (stereo not given), CCc1nc2onc(C)c2c(=O)n1CC(=O)O, CCCCc1nn2c(=O)cc(COC(=O)c3cccc(NC(=O)COc4ccccc4)c3)nc2s1, COc1ccccc1C(=O)OCc1cc(=O)n2nc(-c3cccs3)sc2n1, CCOc1ccccc1CNC(=O)Nc1cn(CC(C)C)c(=O)c2ccccc12, CC(=O)Nc1cc(C(=O)NCc2ccc(F)cc2Cl)ccc1Sc1ccc(Cl)cc1, O=S(=O)(c1ccc(Cl)cc1)c1nnn2c1nc(NC1CCCC1)c1sccc12, CC(C)(C)c1ccc(C(=O)NCC(c2ccco2)S(=O)(=O)c2ccc(F)cc2)cc1 (stereo not given), COc1ccc(CCNc2nc(-c3ccc(Cl)cc3)cc(C(F)(F)F)n2)cc1OC, CCOc1ccc(Nc2ncnc3scc(-c4ccc(OC)cc4)c23)cc1, Cc1cccc(NC(=O)CSc2nnc(CNC(=O)c3cccc(C)c3)n2-c2ccccc2)c1, Cc1c(C(=O)NCc2ccccc2Br)oc2ccc3c(c12)C(=O)CC(C)(C)O3, O=c1c(NCc2cccs2)nccn1-c1ccccc1, COc1ccccc1Nc1c2c(nc3ccc(NC(=O)/C=C/c4cc(OC)c(OC)c(OC)c4)cc13)CCCC2, CC(=O)N1CCc2cc(Br)cc(S(=O)(=O)CCC(=O)NCCc3ccc(Cl)cc3)c21, Cc1ccccc1CNC(=O)C1CCCN(S(=O)(=O)N(C)c2ccc(F)cc2)C1 (stereo not given), CCOc1cccc(CNC(=O)c2ccc(N3CCCC3)c(NC(=O)Nc3ccccc3CC)c2)c1, Cc1ccc(CN2CCC(CNC(=O)c3cnn(-c4ccccc4Cl)c3C3CCN(C(=O)OC(C)(C)C)CC3)CC2)cc1, COc1cc(OC)c(NC(=O)Cc2ccc(-n3c(C)nc4cccnc43)cc2)cc1Cl, COc1ccc2c(c1)c(N1CCCC1=O)c(C(=O)Nc1ccc(OC)c(Cl)c1)n2C, O=C(CC1N=C2c3ccccc3N=C(SCc3ccc(F)cc3)N2C1=O)NCc1cccs1 (stereo not given), CCOc1ccc(C(=O)c2cn(Cc3ccc(F)cc3)c3ccc(F)cc3c2=O)cc1, COc1ccccc1CNC(=O)CCn1c(=O)c2ccccc2n(CC(=O)Nc2ccc(Br)cc2F)c1=O, CCOc1ccc(N(CC)S(=O)(=O)N2CCCC(C(=O)NCc3ccc(Cl)cc3)C2)cc1 (stereo not given), COC(=O)c1cc(S(=O)(=O)N2CCN(c3cc(Cl)ccc3C)CC2)c[nH]1
